Data from PubChem BioAssay (NCATS).
Where “and” joins values, the source holds several entries; their conditions need not be identical. Equal values may be shown once. Records with an inconclusive call do not appear. Where a call stands in place of a potency, no number is given. Where a structure was tested more than once in an assay, its records may differ in their call. Calls of active or inactive are those of the source. Calls come from the whole dose curve; as a rule, active = well fitted curve in the direction sought with a large enough effect; inconclusive = small, poorly fitted or top-dose-only effect, or another doubt; inactive = no such curve, though single readings can be large; an effect the other way counts as inactive or inconclusive.

How the values were obtained:
[1] = MultiTox-Fluor Cytotoxicity Assay - LYMP1-002 - Live Cells (AID 955);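 note: cells exposed to compound for 16 hours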
Procedure, shortened: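 Read-out is live-cell protease activity (cell-permeant GF-AFC substrate, fluorescence Ex/Em=405/510), where a decrease indicates acute toxicity. Human lymphoblastoid cells were treated 16 hours at 37 C in a concentration series, and AC50 values came from standard Hill modelling.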

[2] = MultiTox-Fluor Cytotoxicity Assay - LYMP1-003 - Live Cells (AID 962);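 note: cells exposed to compound for 16 hours at 37 °C; cytotoxic hits lower the live-cell protease signal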
Procedure, shortened: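 qHTS, 1536-well; 2500 cells/well LYMP1-003; 5 hr 37 C settle; cpd 16 hr 37 C; MultiTox-Fluor reagent 60 min RT; live-cell protease fluor. 405/510; Hill-fit AC50; tetraoctylammonium bromide pos. ctrl.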

[3] = Cell Viability - LYMP1-003 - Assay at 24 hr (AID 963); note: potency is the fitted concentration of half-maximal effect
Procedure, shortened: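 Cells seeded at 2500/well, 5 hr at 37 C; compounds added; 24 hr at 37 C; CellTiter-Glo added, 30 min room temperature; luminescence read. Decrease in ATP taken as cytotoxicity, AC50 from Hill modelling.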

[4] = Cell Viability - LYMP1-003 - Assay at 40 hr (AID 964); note: nearly all actives have a fitted effect of over 60% in size; note: potency is the fitted concentration of half-maximal effect
Procedure, shortened: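 Cells were seeded at 2500 per well and incubated 5 hr at 37 C. Compounds were added across a concentration series and left 40 hr at 37 C. CellTiter-Glo was added for 30 min at room temperature before luminescence reading.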

[5] = Cell Viability - LYMP2-003 (AID 965);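 note: cells exposed to compounds for 24 h before reading; nearly all actives have a fitted effect of over 50% in size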; note: potency is the fitted concentration of half-maximal effect
Procedure, shortened: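 Human lymphoblastoid cells (2500/well) were pre-incubated 5 hr at 37 C, then exposed to compounds over a concentration range for 24 hr at 37 C. Intracellular ATP was read by CellTiter-Glo luminescence; AC50 came from Hill-equation fits.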

[6] = Cell Viability - LYMP2-004 (AID 966); note: nearly all actives have a fitted effect of over 65% in size; note: potency is the fitted concentration of half-maximal effect
Procedure, shortened: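 Cells seeded 2500/well, rested 5 hr at 37 C, dosed across a concentration series, incubated 24 hr at 37 C, then CellTiter-Glo added for 30 min at room temperature and luminescence read. Hill fitting gave AC50.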

[7] = Cell Viability - LYMP2-005 (AID 967); note: potency is the fitted concentration of half-maximal effect
Procedure, shortened: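 CellTiter-Glo luminescence (cellular ATP) read-out; LYMP2-005 lymphoblastoid cells, 2500/well, 5 h pre-incubation, then 24 h compound exposure at 37 C in complete medium. Tetraoctylammonium bromide positive control; AC50 by standard Hill fit.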

[8] = molecular target: Alpha-galactosidase (Coffea arabica) (UniProt Q42656); assay: Counterscreen for Glucocerebrosidase Inhibitors: qHTS Assay for Coffee Bean alpha-Galactosidase at pH 4.5 (AID 957); note: series mostly up to about 77 µM
Procedure, shortened: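 Coffee bean alpha-galactosidase 2 nM, substrate 4-MU-alpha-Gal 80 uM, pH 4.5 citrate/Tween-20, 20 min RT. Cpd titration 0.7 nM–77 uM. Stop pH 10, fluorescence 365/440 nm; Hill-equation AC50.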

Chain of Alpha-galactosidase (Coffea arabica) (Q42656 whole entry, looked up): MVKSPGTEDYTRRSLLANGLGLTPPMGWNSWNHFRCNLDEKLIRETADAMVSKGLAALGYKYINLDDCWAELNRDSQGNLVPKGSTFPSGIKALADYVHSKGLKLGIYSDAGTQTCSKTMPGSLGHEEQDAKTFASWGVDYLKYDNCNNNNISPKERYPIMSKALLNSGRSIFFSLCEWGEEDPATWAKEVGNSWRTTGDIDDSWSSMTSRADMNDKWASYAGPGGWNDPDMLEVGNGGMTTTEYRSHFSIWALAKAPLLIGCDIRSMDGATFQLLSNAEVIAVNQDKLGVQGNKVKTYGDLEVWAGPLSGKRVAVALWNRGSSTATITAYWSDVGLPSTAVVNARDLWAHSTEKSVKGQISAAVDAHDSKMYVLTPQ

Structure (SMILES)	Potency [1]	Potency [2]	Potency [3]	Potency [4]	Potency [5]	Potency [6]	Potency [7]	outcome [8]
O=[N+]([O-])c1ccc(F)c([N+](=O)[O-])c1	inactive	inactive	inactive	inactive	inactive	inactive	inactive	
CCOC(=O)c1ccccc1C(=O)OCC	inactive	inactive	inactive	inactive	inactive	inactive	inactive	
NNC(N)=O	inactive	inactive	inactive	inactive	inactive	inactive	inactive	inactive
O=C/C=C/c1ccccc1	inactive	inactive	inactive	inactive	inactive	inactive	inactive	
O=Cc1ccco1	inactive	inactive	inactive	inactive	inactive	inactive	inactive	
[O]=[Cr](=[O])([OH])[O][Cr](=[O])(=[O])[OH]	inactive	inactive	inactive and 39.8 µM (active)	inactive and 39.8 µM (active) and 25.1 µM (active)	12.6 µM (active) and 20 µM (active) and 7.94 µM (active)	10 µM (active) and 15.8 µM (active) and 6.31 µM (active)	10 µM (active) and 15.8 µM (active)	
C[C@H]1CCC[C@H](O)CCCCCc2cc(O)cc(O)c2C(=O)O1	inactive	inactive	inactive	inactive	inactive	inactive	inactive	
ClCC1CO1 (stereo unspecified)	inactive	inactive	inactive	inactive	inactive	inactive		
ClC=C(Cl)Cl	inactive	inactive	inactive	inactive	inactive	inactive	inactive	
CCCCCl	inactive	inactive	inactive	inactive	inactive	inactive		
O=[N+]([O-])c1ccccc1	inactive	inactive	inactive	inactive	inactive	inactive	inactive	
C[C@]12CCC(=O)C[C@@H]1CC[C@@H]1[C@@H]2CC[C@]2(C)[C@@H](O)CC[C@@H]12	inactive	inactive	inactive	inactive	inactive	inactive	inactive	
COC1=CC(=O)O[C@@H](/C=C/c2ccccc2)C1	inactive	inactive	inactive	inactive	inactive	inactive	inactive	
Clc1ccccc1Cl	inactive	inactive	inactive	inactive	inactive	inactive	inactive	
ClC(Cl)(Cl)Cl	inactive	inactive	inactive	inactive	inactive	inactive	inactive	
O=C(O)C(Cl)(Cl)Cl	inactive	inactive	inactive	inactive	inactive	inactive	inactive	
